Sampled rows, rich in hits. Any-hit rate of the full collection: about 2.4%.
D2 PAM-1: Beta-Arrestin HTS for Positive Allosteric Modulators of the Human D2 Dopamine Receptor: Potentiators | D(2) dopamine receptor (Homo sapiens), P14416 | DiscoveRx D2 beta-arrestin cells, luminescence, 90 min; 100% = 57 uM dopamine signal | potentiation, % (no concentration beside the values) | 360,000 compounds, 0.23% hits; in the data active = potentiation above about 50%
Target sequence (P14416 whole entry, looked up): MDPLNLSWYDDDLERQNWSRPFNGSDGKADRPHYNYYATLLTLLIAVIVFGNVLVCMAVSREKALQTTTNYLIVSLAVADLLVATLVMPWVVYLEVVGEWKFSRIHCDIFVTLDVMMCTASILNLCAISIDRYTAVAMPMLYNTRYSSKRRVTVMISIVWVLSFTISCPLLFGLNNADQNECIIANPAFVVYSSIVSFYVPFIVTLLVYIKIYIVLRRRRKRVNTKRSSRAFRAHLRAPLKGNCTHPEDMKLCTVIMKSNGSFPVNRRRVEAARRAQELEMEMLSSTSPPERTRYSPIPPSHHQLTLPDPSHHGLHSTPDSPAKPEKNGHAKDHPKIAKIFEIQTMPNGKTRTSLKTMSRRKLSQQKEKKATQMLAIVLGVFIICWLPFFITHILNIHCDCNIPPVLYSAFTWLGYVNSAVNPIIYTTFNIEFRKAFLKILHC
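PathHunter D2 cells, attached overnight at 37 deg C, received compound in DMSO plus dopamine at EC20 (50 nM final) for 90 min at 37 deg C. Beta-arrestin recruitment was read as luminescence after 1 h with detection reagent at ambient temperature.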
D2 antag: HTS Assay for Allosteric Antagonists of the Human D2 Dopamine Receptor: Primary Screen for Antagonists; D(2) dopamine receptor (Homo sapiens), P14416; HEK293 TREx D2 cells, calcium flux, dopamine EC80; inhibition, % at 10 µM; 340,000 compounds, 2% hits; AID 485344, 2010; in the data active = inhibition above about 30%; inactive = below that, where a call was filed; also: 0% is about no effect
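In this primary screen, negative modulation is detected by tracking calcium flux after an EC80 dopamine challenge in inducible HEK293 T-REx D2 cells preexposed to test compound for 180 s.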
D2 ag-1: Beta-Arrestin HTS for Positive Allosteric Modulators of the Human D2 Dopamine Receptor: Agonists | 360,000 compounds, 0.084% hits | activation, % (concentration not given with the values) | DiscoveRx PathHunter D2 beta-arrestin, luminescence, 90 min; 100% = 57 uM dopamine signal | D(2) dopamine receptor (Homo sapiens), P14416 | AID 624465, 2012; in the data active = activation above about 40%
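Agonist mode: compounds alone added to overnight-plated D2 PathHunter cells for 90 min at 37 C, with 57 uM final dopamine (EC100) defining full response. Beta-arrestin recruitment detected by chemiluminescent reagent, read after 1 h at ambient temperature.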
D2 PAM-2: HTS Assay for Positive Allosteric Modulators of the Human D2 Dopamine Receptor: Primary Screen for Potentiators. D(2) dopamine receptor (Homo sapiens), P14416. HEK293 T-REx D2, calcium flux, EC20 dopamine potentiation. potentiation, % at 10 µM. 340,000 compounds, 0.34% hits. AID 485347, 2010;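 active = potentiation over 3 SD above the plate norm, cut at about 30% in these data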; also: 0% is about no effect
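Tetracycline-induced HEK293 T-REx cells force-coupled to calcium signalling expressed D2; compounds were pin-added after a 10 s baseline, read kinetically 180 s, then an EC20 dopamine challenge followed with a further 180 s calcium read.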
D2 ag-2: HTS Assay for Allosteric Agonists of the Human D2 Dopamine Receptor: Primary Screen for Agonists; D(2) dopamine receptor (Homo sapiens), P14416; HEK293 T-REx D2 cells, calcium flux agonist mode; activation, % at 2 µM; 340,000 compounds, 0.53% hits;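 active = activation over 3 SD above normal in the single-dose calcium agonist read, cut at about 30% in these data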; also: 0% is about no effect
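HEK293 Trex D2 cells, tetracycline-induced, o/n 30 C 5% CO2; no-wash Ca dye, RT 30–90 min; 10-cycle baseline, 23 nl cpd added, kinetic Ca read 180 s; agonist hits = positive Ca response.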
* = called active by the depositor.

NC(c1csc(Nc2cc(NCCCO)ncn2)n1)c1ccccc1Cl (stereo not drawn) was read as D2 PAM-1 -4.3 and D2 ag-1 -6.3.
Screening O=C(Nc1ccc(NC(=O)C2CC2)cn1)c1ccccc1 returned D2 PAM-1 1.0, D2 antag 35.9*, D2 ag-1 3.7, D2 PAM-2 3.9 and D2 ag-2 0.9.
`CC(=O)c1ccc(NC(=O)c2ccc(-c3nc(COc4ccc(C)cc4)c(C)o3)cc2)cc1` gave D2 ag-2 0.6.
`COc1cccc(CN2CCN(Cc3cccc(Oc4ccccc4)c3)CC2)c1OC` gave D2 PAM-1 -41.0, D2 antag -15.8, D2 ag-1 -3.0, D2 PAM-2 -24.4 and D2 ag-2 -0.5.
For Cc1ccccc1N(CC(=O)O)S(C)(=O)=O the results were D2 PAM-1 25.1, D2 antag 13.5, D2 ag-1 -3.6, D2 PAM-2 30.8* and D2 ag-2 -0.2.
For O=C(CC(=O)c1ccccc1)Nc1ccccc1C(F)(F)F the results were D2 PAM-1 -2.1, D2 antag 18.0, D2 ag-1 -5.0, D2 PAM-2 -4.5 and D2 ag-2 -0.4.
For O=C(CN1CCC(O)(c2ccccc2F)CC1)NCCc1c[nH]c2ccccc12 the results were D2 PAM-1 -23.3, D2 antag 86.0*, D2 ag-1 -0.3, D2 PAM-2 -25.8 and D2 ag-2 0.0.
`Cc1cc(NC(=O)C2C3C(=O)N(CC4CCCO4)C(C(=O)NCc4ccccc4)C34C=CC2(C)O4)no1` (stereo not drawn) gave D2 PAM-1 -4.9, D2 antag 33.5*, D2 ag-1 -1.7, D2 PAM-2 6.1 and D2 ag-2 0.5.
Screening Clc1ccc(N=c2ssnc2Cl)nc1 returned D2 PAM-1 103.4*, D2 antag -4.9, D2 ag-1 -1.2, D2 PAM-2 -7.6 and D2 ag-2 1.0.
`COc1ccccc1C(=O)NCC(=O)N/N=C(\C)Cc1ccccc1` gave D2 PAM-1 -8.2, D2 antag 30.0*, D2 ag-1 -3.0, D2 PAM-2 -1.5 and D2 ag-2 -0.3.
COc1ccc(CCN2CC(C(=O)N(C)CC(=O)Nc3ccc(F)c(F)c3F)CC2=O)cc1OC (stereo not drawn) was read as D2 PAM-1 8.6 and D2 ag-1 -0.9.
Screening CN(C)S(=O)(=O)N1CCc2ccc(NC(=O)C3CCCO3)cc2C1 (stereo not drawn) returned D2 PAM-1 -5.4, D2 antag 31.3*, D2 ag-1 -0.8, D2 PAM-2 0.1 and D2 ag-2 0.8.
For CNc1oc(-c2cccs2)nc1C#N the results were D2 PAM-1 9.3 and D2 ag-1 0.0.
CC1C(=O)N(Cc2ccc([N+](=O)[O-])cc2)c2ccccc2N1C(=O)c1c(F)cccc1F (stereo not drawn) was read as D2 PAM-1 7.7, D2 antag -6.2, D2 ag-1 4.4, D2 PAM-2 -4.2 and D2 ag-2 -0.8.
`CC(C)(C)Cn1c(=O)[nH]c(=O)c2cc([N+](=O)[O-])cnc21` gave D2 PAM-1 -6.2, D2 antag 35.4*, D2 ag-1 -1.5, D2 PAM-2 -0.8 and D2 ag-2 -1.2.
`Cc1ccc(NC(=O)CCNS(=O)(=O)c2ccc3c(c2)CCCC(=O)N3)cc1` gave D2 PAM-2 2.8 and D2 ag-2 -2.1.
COC(=O)COc1ccc2c(=O)c(Oc3ccccc3)c(C)oc2c1 was read as D2 PAM-1 -10.1, D2 antag -10.3, D2 ag-1 -2.0, D2 PAM-2 37.5* and D2 ag-2 0.3.
For CCN1CCN(c2cc(C)c3cc(NC(=S)NCCCN4CCc5ccccc5C4)ccc3n2)CC1 the results were D2 PAM-1 -14.5, D2 antag 52.6*, D2 ag-1 -2.9, D2 PAM-2 -32.0 and D2 ag-2 0.6.
`Cc1cc(=O)oc2cc(OCCSCCN3CCCC3)ccc12` gave D2 PAM-1 -10.2, D2 antag 3.3, D2 ag-1 -6.1, D2 PAM-2 -10.6 and D2 ag-2 -1.2.

Screening data from PubChem BioAssay.
